Measurements as given in PubChem BioAssay AID1159580 (chemical genetic matrix, 2015).
Among all 5,500 compounds or so, about 2,000 (36%) were called active. Roughly 18% stayed inconclusive and do not appear here. Cut-off read from the data, not from the text of the source: active = normalized growth mostly below about 0.91 (no sharp cut-off); inconclusive = no clear call, values can overlap the other calls; inactive = mostly above about 0.92. The list shows a part of the results.

Test: chemical genetic growth profiling, strain panel (AID 1159580);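 note: tested at 20 µM; growth read once vehicle control cultures reached saturation at 30 °C; 1 = growth at the plate median or of vehicle wells; lower values mean less growth of the strain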
Conditions: S. cerevisiae deletion strains, growth OD

Measured: normalized growth

CCCCCCCCCCCCCCCC(=O)OC[C@H](NC(=O)C(Cl)Cl)[C@H](O)c1ccc([N+](=O)[O-])cc1
inactive: locus YAL021C, strain ccr4, active compounds read low 0.986 | locus YAL026C, strain drs2, active compounds read low 0.995 | locus YAL030W, strain snc1, active compounds read low 1.04 | locus YBL061C, strain skt5, active compounds read low 1.02 | locus YBR009C, strain hhf1, active compounds read low 1.02 | locus YBR023C, strain chs3, active compounds read low 1.01 | locus YBR171W, strain sec66, active compounds read low 1.06 | locus YBR231C, strain swc5, active compounds read low 1.01 | locus YBR279W, strain paf1, active compounds read low 1.02 | locus YCL011C, strain gbp2, active compounds read low 1.03 | locus YCL016C, strain dcc1, active compounds read low 1 | locus YCL069W, strain vba3, active compounds read low 1.04 | locus YCR088W, strain abp1, active compounds read low 1.04 | locus YDL005C, strain med2, active compounds read low 1.05 | locus YDL040C, strain nat1, active compounds read low 1.01 | locus YDR001C, strain nth1, active compounds read low 1.03 | locus YDR069C, strain doa4, active compounds read low 0.973 | locus YDR137W, strain rgp1, active compounds read low 1.01 | locus YDR159W, strain sac3, active compounds read low 1.03 | locus YDR195W, strain ref2 1.05 | locus YDR297W, strain sur2, active compounds read low 1.03 | locus YDR334W, strain swr1, active compounds read low 1.03 | locus YDR335W, strain msn5, active compounds read low 1.02 | locus YDR392W, strain spt3, active compounds read low 1.03 | locus YEL003W, strain gim4, active compounds read low 1.04 | locus YEL037C, strain rad23, active compounds read low 1.03 | locus YEL061C, strain CIN8 (second series), active compounds read low 1.04 | locus YER015W, strain faa2, active compounds read low 1 | locus YER016W, strain bim1, active compounds read low 1.02 | locus YER111C, strain swi4, active compounds read low 1.02 | locus YER155C, strain BEM2 (second series), active compounds read low 1.03 | locus YFR010W, strain ubp6, active compounds read low 1.01 | locus YGL167C, strain pmr1, active compounds read low 1.03 | locus YGL173C, strain kem1, active compounds read low 1.05 | locus YGL227W, strain vid30, active compounds read low 1.04 | locus YGL240W, strain doc1, active compounds read low 1.07 | locus YGL253W, strain hxk2, active compounds read low 1.01 | locus YHR013C, strain ard1, active compounds read low 1.07 | locus YHR027C, strain rpn1, active compounds read low 0.992 | locus YHR030C, strain SLT2, active compounds read low 0.97 | locus YHR079C, strain IRE1, active compounds read low 0.985 | locus YHR142W, strain chs7, active compounds read low 1.05 | locus YJL092W, strain hpr5, active compounds read low 1.04 | locus YJL095W, strain BCK1 (second series), active compounds read low 1.05 | locus YJL095W, strain BCK1, active compounds read low 0.998 | locus YJL115W, strain asf1, active compounds read low 1.05 | locus YJL129C, strain trk1, active compounds read low 1.09 | locus YJL154C, strain vps35, active compounds read low 1.03 | locus YJL164C, strain tpk1, active compounds read low 1.04 | locus YJL166W, strain qcr8, active compounds read low 1.03 | locus YJL187C, strain SWE1, active compounds read low 1.05 | locus YJR066W, strain TOR1, active compounds read low 0.984 | locus YKL160W, strain elf1, active compounds read low 1.02 | locus YKR026C, strain gcn3, active compounds read low 1.03 | locus YKR091W, strain srl3, active compounds read low 1.02 | locus YLL001W, strain dnm1, active compounds read low 1.02 | locus YLL026W, active compounds read low 1 | locus YLL041C, strain sdh2, active compounds read low 1.02 | locus YLR027C, strain aat2, active compounds read low 1.02 | locus YLR113W, strain HOG1, active compounds read low 0.975 | locus YLR221C, strain rsa3, active compounds read low 1.02 | locus YLR258W, strain gsy2, active compounds read low 1.03 | locus YLR262C, strain YPT6 (second series), active compounds read low 1.03 | locus YLR320W, strain mms22, active compounds read low 1.01 | locus YLR342W, strain FKS1, active compounds read low 1.01 | locus YLR357W, strain rsc2, active compounds read low 1.03 | locus YLR370C, strain arc18, active compounds read low 1.04 | locus YLR384C, strain iki3, active compounds read low 1.02 | locus YML120C, strain ndi1, active compounds read low 1.01 | locus YMR125W, strain sto1, active compounds read low 1.06 | locus YMR205C, strain PFK2, active compounds read low 1.04 | locus YMR231W, strain pep5, active compounds read low 1.03 | locus YNL071W, strain lat1, active compounds read low 0.986 | locus YNL183C, strain NPR1, active compounds read low 0.927 | locus YNL209W, strain ssb2, active compounds read low 0.995 | locus YNL248C, strain rpa49, active compounds read low 1.04 | locus YNL322C, strain KRE1 (second series), active compounds read low 1.05 | locus YNR049C, strain mso1, active compounds read low 1.04 | locus YOR001W, strain rrp6, active compounds read low 1.03 | locus YOR070C, strain gyp1, active compounds read low 1.03 | locus YOR080W, strain dia2, active compounds read low 1.03 | locus YOR083W, strain WHI5, active compounds read low 1 | locus YOR106W, strain vam3, active compounds read low 1.02 | locus YOR231W, strain MKK1, active compounds read low 0.997 | locus YOR265W, strain rbl2, active compounds read low 1.02 | locus YOR270C, strain vph1, active compounds read low 1 | locus YOR290C, strain snf2, active compounds read low 0.999 | locus YPL051W, strain arl3, active compounds read low 0.999 | locus YPL078C, strain atp4, active compounds read low 1.04 | locus YPL106C, strain sse1, active compounds read low 1.08 | locus YPL240C, strain hsp82, active compounds read low 1.05 | locus YPL256C, strain CLN2, active compounds read low 1.01
active: locus YMR058W, strain fet3, active compounds read low 0.88 | locus YMR129W, active compounds read low 1.09 [resistant]
